Dicer inh: blocks human Dicer maturation of pre-miR-21 | z-score at 25 µM | 6% of 47,000 active | cat-ELCCA pre-miR-21 Dicer processing, chemiluminescence; hits give high values; in the data active = z-score above about 3, passing the limit was not always enough;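 also: plate controls were vehicle for no effect and no enzyme for full effect; higher signal means more uncleaved substrate so more Dicer inhibition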
Target sequence (Q9UPY3 whole entry, looked up): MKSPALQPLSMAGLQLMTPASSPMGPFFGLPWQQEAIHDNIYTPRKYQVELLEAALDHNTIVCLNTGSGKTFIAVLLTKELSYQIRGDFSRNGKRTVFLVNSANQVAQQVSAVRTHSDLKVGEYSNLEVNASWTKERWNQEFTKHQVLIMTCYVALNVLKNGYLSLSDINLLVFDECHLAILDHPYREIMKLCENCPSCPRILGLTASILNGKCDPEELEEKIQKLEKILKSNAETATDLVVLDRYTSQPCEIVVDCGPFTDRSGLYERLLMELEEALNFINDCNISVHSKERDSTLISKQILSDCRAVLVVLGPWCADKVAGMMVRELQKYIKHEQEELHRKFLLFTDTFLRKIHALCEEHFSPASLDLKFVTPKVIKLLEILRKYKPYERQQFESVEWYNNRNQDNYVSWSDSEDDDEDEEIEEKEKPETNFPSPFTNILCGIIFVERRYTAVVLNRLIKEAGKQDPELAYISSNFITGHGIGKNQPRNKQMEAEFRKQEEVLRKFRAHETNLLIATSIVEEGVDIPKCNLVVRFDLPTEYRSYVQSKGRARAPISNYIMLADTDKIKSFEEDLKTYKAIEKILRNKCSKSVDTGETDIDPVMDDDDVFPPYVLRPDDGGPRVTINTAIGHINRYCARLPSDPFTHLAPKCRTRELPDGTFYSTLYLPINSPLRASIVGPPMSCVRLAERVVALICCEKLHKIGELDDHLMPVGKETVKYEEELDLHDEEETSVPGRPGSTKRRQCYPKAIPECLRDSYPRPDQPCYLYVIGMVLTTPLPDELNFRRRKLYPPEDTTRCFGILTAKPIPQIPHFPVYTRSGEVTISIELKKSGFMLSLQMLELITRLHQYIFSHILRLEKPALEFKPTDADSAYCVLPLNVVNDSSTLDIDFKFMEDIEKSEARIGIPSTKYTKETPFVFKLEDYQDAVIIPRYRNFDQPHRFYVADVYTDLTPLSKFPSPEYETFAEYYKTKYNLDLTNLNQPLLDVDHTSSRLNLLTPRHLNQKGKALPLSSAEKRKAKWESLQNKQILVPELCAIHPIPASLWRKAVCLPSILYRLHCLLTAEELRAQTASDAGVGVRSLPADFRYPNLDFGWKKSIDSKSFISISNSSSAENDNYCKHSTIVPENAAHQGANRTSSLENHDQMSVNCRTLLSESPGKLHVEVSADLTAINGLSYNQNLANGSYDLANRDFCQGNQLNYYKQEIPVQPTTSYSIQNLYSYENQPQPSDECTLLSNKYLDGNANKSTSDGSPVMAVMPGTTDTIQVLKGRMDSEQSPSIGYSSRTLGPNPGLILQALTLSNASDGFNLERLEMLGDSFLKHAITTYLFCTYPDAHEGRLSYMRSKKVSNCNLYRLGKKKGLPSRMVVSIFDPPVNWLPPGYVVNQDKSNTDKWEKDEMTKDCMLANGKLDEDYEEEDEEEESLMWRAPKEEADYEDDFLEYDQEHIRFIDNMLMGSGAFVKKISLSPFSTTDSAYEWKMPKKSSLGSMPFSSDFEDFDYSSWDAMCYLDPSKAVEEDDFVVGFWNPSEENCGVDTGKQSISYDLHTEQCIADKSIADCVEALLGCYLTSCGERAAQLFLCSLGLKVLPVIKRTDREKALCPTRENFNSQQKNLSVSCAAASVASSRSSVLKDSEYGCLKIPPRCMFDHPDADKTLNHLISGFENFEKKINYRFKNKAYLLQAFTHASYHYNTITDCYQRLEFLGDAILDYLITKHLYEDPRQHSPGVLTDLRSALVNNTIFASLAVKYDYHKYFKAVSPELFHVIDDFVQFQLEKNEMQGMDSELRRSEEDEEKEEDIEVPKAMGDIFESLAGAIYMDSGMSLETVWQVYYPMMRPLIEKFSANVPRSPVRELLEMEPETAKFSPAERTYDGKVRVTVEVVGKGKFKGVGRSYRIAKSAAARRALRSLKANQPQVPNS
* = called active by the depositor. This is one part of a sample in which hits are shown more often than they occur.

SMILES | Dicer inh
CC(C)Nc1nc(NC(C)C)nc(N(C)C#N)n1 | 7*
O=S(=O)(c1ccc2c(c1)CCO2)N1CCCN(c2c(Cl)cncc2Cl)CC1 | -0.94
Cc1ccc(-c2nnc(-c3ccc(Br)cc3)o2)cc1 | 3.8*
CCOC(=O)c1cnc(Nc2ccc(C)c(Cl)c2)nc1C(F)(F)F | -0.3
O=C(NNC(=S)NCCc1ccccc1)c1ccncc1 | -0.08
CC1=C(C(=O)OCCc2ccccc2)C(c2ccc(C)o2)C2=C(CC(C)(C)CC2=O)N1 (stereo not given) | -0.45
Cc1onc(-c2ccccc2)c1NC(=O)Nc1ccccc1Oc1ccccc1 | -0.79
FC(F)(F)c1[nH]ncc1-c1nnnn1-c1ccccc1 | 3.3*
O=[N+]([O-])c1cccnc1NC1CCN(Cc2ccccc2)CC1 | 2.1
COc1cc(SC)ccc1C(=O)Nc1nc2ccc(S(C)(=O)=O)cc2s1 | 1.6
CCOC(=O)CSc1nc(C)cc(C)c1C#N | -0.01
Oc1cccc(Nc2nc(-c3cccnc3)cs2)c1 | -0.29
COC(=O)c1scc(C)c1NC(=O)C(Cl)(Cl)Cl | -1.3
CCC(CCC(=O)Nc1ccccn1)C(=O)O (stereo not given) | -0.39
Cc1cccc(NC(=O)c2snnc2C)c1C(=O)O | 0.58
CCn1nc(C)cc1-c1nnc(SCC(=O)c2ccccc2)n1-c1ccccc1 | 2.2
CC(=O)Nc1ccc(S(=O)(=O)Nc2nc(C)cc(C)n2)cc1 | -1.6
CCN(CC)C(=O)C1Sc2nnc(C)n2NC1c1ccc(OC)c(Br)c1 (stereo not given) | -0.55
N#Cc1cc([N+](=O)[O-])ccc1Sc1nnc(NC(=O)c2ccc(Cl)c(Cl)c2)s1 | -0.86
CCOC(=O)c1ccc2c(c1)[C@@H]1C=CC[C@@H]1[C@H](c1ccc(C(=O)O)cc1)N2 | 0.06
COC(=O)c1ccc(OCC(O)Cn2c(C)[n+](C)c3ccccc32)cc1 (stereo not given) | 0.87
COc1ccc(OC(C)c2nc(-c3ccc(C)cc3)no2)cc1 (stereo not given) | -1.7
Fc1ccc(-c2cn3c(n2)Cc2ccccc2C3)cc1 | -1.8
O=C(/C=C/c1cc(-c2ccccc2)c(C(F)(F)F)s1)c1ccc(Cl)cc1 | 0.16
COCCCNC1=C(C#N)C(=O)NC(c2cccs2)S1 (stereo not given) | 3.1*
SMILES | Dicer inh
O=C1S/C(=C\c2ccc(F)cc2)C(=O)N1c1ccccc1 | 1.3
COc1ccc(C2=NN(C(=O)CCCC(=O)O)C(c3ccc(F)cc3)C2)cc1OC (stereo not given) | 3.8*
CC1CN(C(=O)c2cc3n(n2)C(C(F)(F)F)CC(c2ccco2)N3)CC(C)O1 (stereo not given) | 1.7
CCOC(=O)c1c[nH]c2c(C(=O)OCC)cccc2c1=O | 0.45
CCCCCOC(=O)Cn1c(=O)oc2ccc(C)cc21 | 1
Cc1cccc(C)c1C(=O)NC(=O)Nc1c(F)cc(F)cc1F | 56*
COc1ccccc1N1C(=O)C2C3C=CC(CC3)C2C1=O (stereo not given) | 0.02
NC(=S)Nc1ccccc1C(F)(F)F | -0.1
N#Cc1c[nH]c2ccc(NC(=O)c3cccs3)cc12 | 0.05
c1csc(-c2nnc(N3CCOCC3)c3ccccc23)c1 | 0.89
CCC(C)OC(=O)C(C)Oc1ccc2c(=O)c(Oc3ccc(C)cc3)coc2c1 (stereo not given) | 4.2*
O=C(Nc1ccccc1)N1CCN(c2nsc3ccccc23)CC1 | 0.9
CSc1n[nH]c(-c2ccccc2Cl)c1C#N | -0.38
O=C(CSc1ccccn1)N1CCN(S(=O)(=O)c2ccccc2)C1 | 3.4*
COc1cccc(C2C(C#N)=C3N=C(N)c4ccccc4N3C3=C2C(=O)CC(C)(C)C3)c1OC (stereo not given) | 0.02
Cc1c(Sc2ccc(Cl)cc2)cnn1C(=O)c1ccc(Cl)cc1 | -1.4
CSc1nnc(-c2ccc(C)cc2)o1 | 0.94
COc1ccc(C2OC(c3ccc(Br)cc3)=NN2C(C)=O)cc1 (stereo not given) | -2.5
O=C(NN1CC(=O)N(c2cc(Cl)cc(Cl)c2)CC1=O)c1cccs1 | -0.11
CC(=O)OC[C@H]1O[C@@H](Nc2ccc(C)cc2)[C@H](OC(C)=O)[C@@H](OC(C)=O)[C@@H]1OC(C)=O | -0.18
COc1ccc(-c2noc(-c3cc(C)cc(C)c3)n2)cc1 | -0.05
O=c1c(Cc2ccc(Cl)c(Cl)c2)c(-c2ccccc2)oc2ccccc12 | 0.01
Cc1cc(=O)[nH]c(SCc2cccc(Oc3ccccc3)c2)n1 | -0.26
Cc1nc2c(Br)cc(Br)cc2c(=O)n1Cc1cccs1 | -0.47
O=c1[nH]nc(-c2ccccc2)c2ccccc12 | -0.94
SMILES | Dicer inh
CC1=CCC2C(=O)N(c3cc(C)on3)C(=O)C2C1 (stereo not given) | -0.01
CC(C)c1ccc(Nc2nnns2)cc1 | 6.8*
N=C1C(c2nc3ccccc3c(=O)[nH]2)=C(O)CN1c1ccccc1F | -1.3
Cc1ccc(S(=O)(=O)CCN(Cc2cccnc2)C(=O)c2ccccc2)cc1 | 0.21
OC[C@H]1O[C@@H](Oc2ccccc2)[C@H](O)[C@@H](O)[C@@H]1O | 1.7
O=c1[nH][nH]c(=O)n1CCCc1cc2cccc3ccc4cccc1c4c32 | 3.7*
CC(C)(C)NC(=O)c1cc2n(n1)C(C(F)(F)F)CC(c1ccco1)N2 (stereo not given) | -0.06
COc1ccc(C(=O)c2ccccc2)c(O)c1 | 1.1
Cc1cc(-c2n[nH]c(=S)n2C)nn1-c1ccc([N+](=O)[O-])cc1 | -2.2
Clc1ccc(Nc2nnns2)cc1 | 1.6
CCN(CC)CCn1c(NCc2ccc(C)cc2)nc2ccccc21 | 0.08
c1ccc(CCN2CN(CCCN3CCOCC3)c3nc4ccccc4n3C2)cc1 | -1.4
C=CCn1c(NCc2ccccc2O)nc2ccccc21 | 0.92
COC(=O)C1=C(C(=O)OC)SC(=C2C(=S)C(C)(C)N(C(C)=O)c3ccc(C)cc32)S1 | 1.6
COC(=O)c1sc(N2C(=O)c3oc4ccccc4c(=O)c3C2c2ccc(C)cc2)nc1C (stereo not given) | -0.77
COc1ccc(C(=O)OCC(=O)c2ccc(Br)cc2)cc1OC | 0.14
Cc1ccc(C(=O)Oc2ccc3oc(=O)sc3c2)cc1 | 5.1*
CCOC(=O)c1c(C)n(C)c2ccc(O)cc12 | 1.5
O=C(CSc1nc2cccnc2s1)c1cccc([N+](=O)[O-])c1 | -0.8
COc1ccc(C)c2c1N[C@@H](c1ccc(C(=O)O)cc1)[C@H]1CC=C[C@@H]21 | 1.8
CC1(C)CC(=O)c2cnc(NCc3ccc(F)cc3)nc2C1 | -0.57
COc1ccc(CCNC(=O)NC(C)(C)C)cc1OC | 1.2
O=C(NNC(=O)c1cccc2ccccc12)c1ccc2nsnc2c1 | -0.51
Fc1ccc(N2CCN(Cc3cn[nH]c3-c3ccccc3)CC2)cc1 | 3.5*
COc1ccccc1C1Nc2ccc(C)cc2-c2cc(C)nn21 (stereo not given) | 3.5*
SMILES | Dicer inh
CCOC(=O)N1CCC(NC(=O)Nc2ccc3c(c2)CCO3)CC1 | 5*
c1cc(CNc2ccc3c(c2)OCO3)ccn1 | 1.7
O=C(NCC1CC1)Nc1sccc1-n1cccc1 | -3
NS(=O)(=O)c1ccccc1Oc1ccc(Cl)cc1Cl | -1.5
C=CCOc1ccc(C2c3c(oc4cc(C)c(C)cc4c3=O)C(=O)N2CCOC)cc1OC (stereo not given) | 1.4
O=C1C(=O)N(Cc2ccc(CN3C(=O)C(=O)c4ccccc43)cc2)c2ccccc21 | 3*
Nc1nc(-c2ccc(Cl)cc2)nn1S(=O)(=O)c1ccccc1 | 1.8

Compound activity as filed in PubChem BioAssay.
